Assay results: the supplement of paper PMC6555819

Assays:
Experiment in all cases: PBM binding z-score (relative to random genomic background probes); higher = stronger binding; sequences stand for … in GC…GCGATTGACAGCGTAGAATGAAGG
[1] = test system: PPARg:RXRa DBDmut IVT, anti-RXR (DBD mutation: RXRa K156A/R161A, NR concentration 270 nM, RXRa partner concentration 90 nM)
In short: (§1)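 Custom Agilent 4×180K protein-binding microarrays carried double-stranded probes. Their 34-nt variable regions held direct-repeat seeds, single-nucleotide variants, half-site ablations and random human genomic background sequences. Arrays were incubated 1 h with ligand-free nuclear receptor dimers in PBS pH 7.4, 2% milk, 0.02% Triton X-100, 1 mM DTT, 0.2 mg/mL BSA and 0.4 mg/ml salmon testes DNA. Antibodies against each partner (one per run) detected binding, and scanned fluorescence was regression-normalized. Binding z-scores use random background probes as reference.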

[2] = test system: PPARg:RXRa IVT, anti-PPARg (NR concentration 270 nM, RXRa partner concentration 90 nM)
In short: as §1

[3] = test system: PPARg DBDmut:RXRa IVT, anti-PPARg (DBD mutation: PPARg1 K132A/R137A, NR concentration 270 nM, RXRa partner concentration 90 nM)
In short: as §1

[4] = test system: PPARg DBDmut IVT, anti-PPARg (DBD mutation: PPARg1 K132A/R137A, NR concentration 270 nM)
In short: as §1

[5] = test system: PPARg homodimer (NR concentration 180 nM)
In short: as §1

[6] = test system: PXR:RXRa (NR concentration 270 nM, RXRa partner concentration 90 nM)
In short: as §1

[7] = test system: PXR homodimer (NR concentration 270 nM)
In short: as §1

[8] = test system: RARa:RXR (NR concentration 270 nM, RXRa partner concentration 90 nM)
In short: as §1

[9] = test system: RARa homodimer (NR concentration 270 nM)
In short: as §1

[10] = test system: RARb:RXRa (NR concentration 270 nM, RXRa partner concentration 90 nM)
In short: as §1

| Sequence | PBM binding z-score [1] | PBM binding z-score [2] | PBM binding z-score [3] | PBM binding z-score [4] | PBM binding z-score [5] | PBM binding z-score [6] | PBM binding z-score [7] | PBM binding z-score [8] | PBM binding z-score [9] | PBM binding z-score [10] |
| --- | --- | --- | --- | --- | --- | --- | --- | --- | --- | --- |
| ACTAGCAGGCCAAGTTTAGGTCACTCAAACAAAG | 0.729 | 1.54 | -0.154 | -0.113 | 0.824 | 0.86 | 0.177 | 1.7 | -0.431 | 2.33 |
| TCTCGGAGGAGACGAAAGGTCAGAGCTCGACATC | 0.912 | 1.49 | -0.00299 | -0.844 | 3.1 | 3.44 | -0.0245 | 4.57 | 1.35 | 3.44 |
| ATCTCTCGGTAACAAGTTCAGTGAAAGAGAGGAC | -0.852 | 0.6 | 0.792 | 1.21 | 0.807 | 1.46 | 1.77 | 0.694 | 0.38 | 1.49 |
| TCGAGGAGGTTACCAATGGGGCATTCAGCTTTCT | 1.15 | 1 | -0.386 | -0.775 | 0.8 | 1.05 | -0.411 | 1.43 | -0.136 | 1.67 |
| CCTGCTAGGTTAATGGTCAGCTAAAGCAGCTCGC | 2.01 | 1.36 | -0.242 | -0.61 | 0.222 | -0.336 | -0.337 | 0.0339 | -0.547 | 1.26 |
| CGTCCAAGGTCAAAGGTCAGTGTAGAGATGACGG | 4.11 | 5.93 | 0.888 | 1.64 | 5.56 | 7.16 | 1.91 | 8.91 | 3.88 | 5.94 |
| TCATATAGGTAAACATGTGAAAGTCCGTAAGTTA | 4.4 | 3.17 | 1.32 | 1.79 | 0.718 | 0.808 | 0.34 | 0.815 | 1.18 | 0.412 |
| CCTAGTTGGTGAAGGTCACACACGCTATAGGTAC | 1.01 | 2.4 | 1.24 | 0.782 | 2.47 | 3.34 | 1.34 | 3.61 | 1.61 | 3.74 |
| ACAGACTGGTGATGAAGGTAACTCAGGCTATCAT | -0.615 | -0.401 | 0.194 | -0.143 | -0.6 | -0.651 | -0.0629 | -0.424 | 0.115 | -0.396 |
| ACTAGCAGGCCCAGGGTCACTCAAGATTAGTCCG | -0.868 | 0.714 | -0.322 | -0.342 | 0.073 | 2.4 | 0.0496 | 2.75 | -0.377 | 2.27 |
| CCTACTGGGCCACGAAAGGTCAATGATTCAGTGA | 5.81 | 6.07 | 0.295 | -0.781 | 2.45 | 4.54 | 0.206 | 4.68 | 0.747 | 4.09 |
| TCTTGTAGATCAAAGGTTATGAAAGCCGAAGCCT | 2.32 | 3.32 | 0.577 | 0.452 | 1.12 | 1.88 | 0.0149 | 3.07 | -0.114 | 1.79 |
| TTCCCAAGGTGAAAGGTCGTTGATGCACGCCTTG | 1.67 | 4.56 | 0.3 | -0.0355 | 1.79 | 4.12 | 0.342 | 5.56 | -0.11 | 3.13 |
| ACTTTTAGTTGAGACGAGGGCAACCGATAGGTTG | 0.771 | 0.663 | 1.4 | 1.16 | 0.208 | 1.33 | 0.341 | 1.59 | 0.167 | 1.24 |
| TCTGCGAGGTCAACGATGGTCAGCTAATCTGCTA | 3.66 | 4.67 | 0.567 | 1.25 | 3.27 | 5.4 | 1.03 | 5.37 | 0.126 | 5.18 |
| ACAATGAGGTTATTAAGATCAGGGAATTGCGGTC | 2.08 | 2.07 | 1.27 | 1.25 | 0.869 | 1.58 | 1.15 | 1.49 | 1.12 | 1.74 |
| GGAACGAGGGCAAAGTCGATAGCATCTGTCGACG | 3.57 | 3.11 | 0.306 | 0.0307 | -0.309 | 0.155 | -0.0717 | 0.0883 | -0.247 | 1.87 |
| TCTAGTTGGTCATAGGTCACACACTCGAAATGCG | 2.59 | 4.4 | 1.15 | 1.18 | 3.12 | 3.48 | 1.07 | 4.39 | 1.88 | 3.22 |
| TCGAGTAGGTTTGGGGCATTCAGAATGGCGTCGA | 0.667 | -0.179 | -0.869 | -0.587 | -0.00492 | -0.143 | -0.414 | -0.156 | -0.479 | -0.00663 |
| CCGACTGGGGCATAGGTTACCATACTCAGTACGA | 2.91 | 4.3 | -0.132 | -0.537 | 0.866 | 0.141 | -0.441 | 0.637 | -0.24 | 0.735 |
| ATACCAAGGTGATCGTGAGGTGGTTGATACTAAC | 0.119 | 0.996 | 0.272 | 0.15 | 0.0507 | 0.417 | 0.167 | 0.474 | 0.144 | 0.774 |
| AATACAGGGTCATCGTAGGACAGAGTACGCACAG | 2.91 | 4.34 | 1.42 | 1.38 | 2.54 | 4.92 | 0.871 | 4.82 | 0.937 | 4.22 |
| CGAACTAGGTCAGAACAGGACAGTAAAGGATGAT | 7.08 | 7.22 | 1.86 | 1.17 | 1.1 | 1.02 | 0.0829 | 1.26 | 0.18 | 2.92 |
| CCTTACGGGTCACGAGGTTATAACACGACGAGCG | 3.55 | 5.17 | 1.01 | 0.726 | 2.11 | 4.38 | 0.145 | 5.6 | 0.574 | 4.58 |
| TAGCCTAGGTCATGGGCCAGAATACCACGCGAAC | 1.38 | 3.09 | -0.303 | -0.638 | 0.86 | 1.54 | -0.601 | 2.51 | 0.121 | 3.73 |
